Many of the other results were omitted from the sample, so hits are more common in it than they were.
Artemis endo inh: inhibitors of human Artemis endonuclease activity | Q96SD1 | recombinant Artemis, quenched FAM hairpin cleavage fluorescence | inhibition, % at 10 µM | 30,000 compounds, 0.78% hits | AID 686954;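 active = at 10 µM dose, at least 30% inhibition, measured as corrected fluorescence normalized to stimulator and neutral control wells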
Hits are given with their value; 0 = inactive.

SMILES	Artemis endo inh
OC12Oc3ccccc3C=C1N1CCC2CC1 (stereo unspecified)	0
CC(C)OC(=O)c1c(N)n(Cc2ccco2)c2nc3ccccc3nc12	0
CCSP1(=S)N=C(N2CCOCC2)C(C#N)=C2CCCN21 (stereo unspecified)	0
CC(C)OCCCNC(=O)c1c(N)n(Cc2cccs2)c2nc3ccccc3nc12	0
CN(C=O)CP(=O)(O)CN(C)C=O	0
O=C(Cc1ccccc1)N1CCN(Cc2cccnc2)CC1	0
Cc1ccc(C2C(S(C)(=O)=O)=C(O)C(=O)N2c2ccccc2)cc1 (stereo unspecified) (tested in a mixture with another compound)	0
COCCCn1c(N)c(C(=O)OCCOC)c2nc3ccccc3nc21	38
CC1(C)CC(=O)C=C(NCCN2CCN(C(=O)Cc3ccc(Cl)cc3)CC2)C1	0
CC(C)NC(=O)Cn1cc(C(=O)c2ccccc2F)c2ccccc21	0
COCCOC(=O)c1c(N)n(Cc2ccco2)c2nc3ccccc3nc12	0
c1ccc2c(CCNC3=NCCC3)c[nH]c2c1	0
Cc1nc2c(=O)n(C)c(=O)nc-2n(C)n1	78
Cc1cccnc1-n1c(C)nc2ccccc2c1=O	0
CCOC(=O)c1c(N)n(CCCOC(=O)c2ccco2)c2nc3ccccc3nc12	0
CC(C)(C)c1nc(NCc2ccc3c(c2)OCO3)c2nnn(Cc3ccccc3Cl)c2n1	0
O=c1[nH]c(=O)n(C2CCCCC2)c(O)c1C1NCCc2ccccc21 (stereo unspecified)	0
Cc1ccc(OCC(=O)NCCN2CCN(C(=O)COc3ccc(C)cc3)CC2)cc1	0
CC(=O)c1ccc2c(c1)C1C(Cl)C(Sc3ccccc3[N+](=O)[O-])CC1C(c1ccccc1[N+](=O)[O-])N2 (stereo unspecified)	31
COCCOC(=O)c1c(N)n(Cc2ccc(OC)cc2)c2nc3ccccc3nc12	0
CC[N+](C)(CC)CCCOC(=O)C(O)(c1ccccc1)C1CCCCC1 (stereo unspecified)	0
COC(=O)c1c(N)n(Cc2ccc(OC)cc2)c2nc3ccccc3nc12	31
CC1(C)NCCN2C(=O)CSC21 (stereo unspecified)	0
Nc1c(C(=O)NC2CCCC2)c2nc3ccccc3nc2n1CC1CCCO1 (stereo unspecified)	31
CC(C)n1nnnc1CN1CCN(C)CC1	0

High-throughput results (PubChem BioAssay)
